Measured values taken from PubChem BioAssay (NCI).
About 79,000 compounds went through this panel and 15% of them were active in at least one assay; those are over-represented in the sample as a whole. The source made the active and inactive calls. Cut-off read from the data, not from the text of the source: active = growth inhibition above about 70%; inactive = the rest.

Tests used:
[1] = NCI Yeast Anticancer Drug Screen. Data for the rad52 strain (AID 147);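 note: 0% = growth of vehicle-treated control cultures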; conditions: S. cerevisiae rad52 mutant growth inhibition, hits give high values
How it was run: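 Genetically altered yeast (DNA damage repair defect) treated with compound; inhibition calculated relative to vehicle.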

[2] = NCI Yeast Anticancer Drug Screen. Data for the wt1 strain (AID 149);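 note: 0% = growth of vehicle-treated wt1 cultures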; conditions: S. cerevisiae wt1 strain (SPY 50644) growth inhibition, hits give high values
How it was run: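 Measured: growth of wt1 yeast under compound versus vehicle treatment, reported as inhibition.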

[3] = NCI Yeast Anticancer Drug Screen. Data for the rad50EPP+ strain (AID 151);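 note: 0% = growth of vehicle-treated control cultures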; conditions: S. cerevisiae rad50 mutant strain, hits give high values
How it was run: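 Strain rad50EPP+; compound exposure; % growth inhibition vs vehicle.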

[4] = NCI Yeast Anticancer Drug Screen. Data for the mgt1 strain (AID 153); conditions: S. cerevisiae mgt1 mutant growth inhibition, hits give high values
How it was run: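 Read-out: yeast growth inhibition vs vehicle control. Strain mgt1, drawn from a panel altered in DNA damage repair or cell cycle control.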

[5] = NCI Yeast Anticancer Drug Screen. Data for the rad50 strain (AID 155);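 note: 0% = growth of vehicle-only cultures of the same strain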; conditions: S. cerevisiae rad50 strain growth inhibition, hits give high values
How it was run: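 Growth of the mutant yeast was measured after compound exposure and referenced to vehicle-treated cultures.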

[6] = NCI Yeast Anticancer Drug Screen. Data for the mec2-1 strain (AID 157); conditions: S. cerevisiae mec2-1 strain, hits give high values
How it was run: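 Cells of the genetically defined mec2-1 yeast strain are incubated with test compound. Inhibition of growth is calculated against vehicle-treated controls.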

[7] = NCI Yeast Anticancer Drug Screen. Data for the rad14 strain (AID 159);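 note: 0% = growth of vehicle-treated control cultures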; conditions: S. cerevisiae rad14 strain growth inhibition, hits give high values
How it was run: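 Here, inhibition of yeast growth was measured after compound exposure, using a strain with a genetic defect in DNA damage repair and vehicle-treated cultures as the reference.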

[8] = NCI Yeast Anticancer Drug Screen. Data for the sgs1 mgt1 strain (AID 161);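 note: 0% = growth of cultures given vehicle only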; conditions: S. cerevisiae sgs1 mgt1 strain, hits give high values
How it was run: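 Genetically altered yeast, compound exposure, growth inhibition relative to vehicle.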

[9] = NCI Yeast Anticancer Drug Screen. Data for the CLN2oe strain (AID 163);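 note: 0% = growth of vehicle-only control cultures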; conditions: S. cerevisiae CLN2oe strain, hits give high values
How it was run: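 Strain altered in cell-cycle control, incubated with compound; growth compared to solvent-treated controls.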

[10] = NCI Yeast Anticancer Drug Screen. Data for the cln2 rad14 strain (AID 165);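 note: 0% = growth equal to vehicle treated cultures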; conditions: S. cerevisiae cln2 rad14 strain, hits give high values
How it was run: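 The screen exposed genetically defined yeast (cln2 rad14) to test compounds and scored growth inhibition relative to vehicle-treated controls.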

[11] = NCI Yeast Anticancer Drug Screen. Data for the bub3 strain (AID 167); conditions: S. cerevisiae bub3 mutant strain, hits give high values
How it was run: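 Whole-cell yeast assay. The mutant strain was incubated with compounds, and growth inhibition was determined by comparison with vehicle-treated cells.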

[12] = NCI Yeast Anticancer Drug Screen. Data for the wt2 strain (AID 169);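 note: 0% = growth of vehicle-treated yeast cultures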; conditions: S. cerevisiae wt2 strain growth inhibition, hits give high values
How it was run: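 Steps: yeast strain treated with compound; growth recorded; inhibition calculated relative to cultures given vehicle alone.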

[13] = NCI Yeast Anticancer Drug Screen. Data for the sgs1 strain (AID 173);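 note: 0% = growth of vehicle-only control cultures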; conditions: S. cerevisiae sgs1 mutant, hits give high values
How it was run: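 Inhibition of yeast growth served as the measure. The mutant strain was treated with each compound, and growth was normalised to cultures receiving vehicle alone.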

[14] = NCI Yeast Anticancer Drug Screen. Data for the mlh1 rad18 strain (AID 175); conditions: S. cerevisiae mlh1 rad18 strain growth inhibition, hits give high values
How it was run: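 Compound-treated yeast growth, normalised to vehicle controls. Strain bears defined DNA repair mutations.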

[15] = NCI Yeast Anticancer Drug Screen. Data for the rad18 strain (AID 177); conditions: S. cerevisiae rad18 mutant growth inhibition, hits give high values
How it was run: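 Inhibition values reflect reduced yeast growth compared with vehicle-treated controls, using a strain engineered with a DNA damage repair defect.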

[16] = at 5.0 µM (retest, dose inferred, filed as 0.5)
[17] = at 50.0 µM (retest, dose inferred, filed as 5.0)

Measured: growth inhibition

COc1ccc(N2CN(C)CSC2=S)cc1
inactive: [1]; at 1.2 µM -27% | [1]; at 3.7 µM -11% | [1]; at 11.0 µM -1% | [1]; at 33.0 µM 43% | [2]; at 1.2 µM -18% | [2]; at 3.7 µM -14% | [2]; at 11.0 µM -22% | [2]; at 33.0 µM -1% | [2]; at 100.0 µM 58% | [3]; at 1.2 µM -36% | [3]; at 3.7 µM 10% | [3]; at 11.0 µM 58% | [4]; at 1.2 µM -51% | [4]; at 3.7 µM -48% | [4]; at 11.0 µM -36% | [4]; at 33.0 µM -11% | [4]; at 100.0 µM 61% | [5]; at 1.2 µM -20% | [5]; at 3.7 µM 3% | [5]; [16] 61% | [5]; at 11.0 µM 25% | [5]; at 33.0 µM 63% | [5]; at 50.0 µM 10.6% | [6]; at 1.2 µM -17% | [6]; at 3.7 µM -29% | [6]; at 11.0 µM -22% | [6]; at 33.0 µM -2% | [6]; at 50.0 µM 8.85% | [7]; at 1.2 µM -24% | [7]; at 3.7 µM -22% | [7]; at 11.0 µM -21% | [7]; at 33.0 µM -11% | [7]; at 100.0 µM 40% | [8]; [16] -20% | [8]; [17] 59% | [9]; at 1.2 µM -23% | [9]; at 3.7 µM -23% | [9]; at 11.0 µM -39% | [9]; at 33.0 µM -9% | [9]; at 100.0 µM 24% | [10]; [16] 22% | [10]; [17] 59% | [11]; at 1.2 µM -12% | [11]; at 3.7 µM -11% | [11]; [16] 35% | [11]; at 11.0 µM -12% | [11]; at 33.0 µM 32% | [12]; at 1.2 µM -25% | [12]; at 3.7 µM -15% | [12]; at 11.0 µM -22% | [12]; at 33.0 µM -7% | [12]; at 100.0 µM 58% | [13]; at 1.2 µM -43% | [13]; at 3.7 µM -41% | [13]; at 11.0 µM -39% | [13]; at 33.0 µM 7% | [14]; [16] 51% | [14]; at 50.0 µM 56.4% | [15]; at 1.2 µM -67% | [15]; at 3.7 µM -64% | [15]; at 11.0 µM -53% | [15]; at 33.0 µM -41% | [15]; at 100.0 µM 52%
active: [1]; at 100.0 µM 72% | [3]; at 33.0 µM 81% | [3]; at 100.0 µM 90% | [5]; [17] 95% | [5]; at 100.0 µM 83% | [6]; [16] 73% | [6]; [17] 96% | [6]; at 100.0 µM 75% | [11]; [17] 83% | [11]; at 100.0 µM 73% | [13]; at 100.0 µM 71% | [14]; [17] 97%

Cc1ccc2c(ccc(/C=C/c3ccc(O)c4ncccc34)[n+]2C)c1
active: [1]; at 11.0 µM 89% | [1]; at 33.0 µM 94% | [1]; at 100.0 µM 81% | [2]; at 11.0 µM 85% | [2]; at 33.0 µM 94% | [2]; at 100.0 µM 81% | [3]; at 33.0 µM 87% | [3]; at 100.0 µM 79% | [4]; at 11.0 µM 84% | [4]; at 33.0 µM 95% | [4]; at 100.0 µM 82% | [5]; at 11.0 µM 88% | [5]; at 33.0 µM 93% | [5]; [17] 93% | [5]; at 100.0 µM 74% | [6]; at 11.0 µM 89% | [6]; at 33.0 µM 93% | [6]; [17] 94% | [6]; at 100.0 µM 77% | [7]; at 11.0 µM 90% | [7]; at 33.0 µM 94% | [7]; at 100.0 µM 77% | [8]; [17] 98% | [8]; at 50.0 µM 82% | [9]; at 11.0 µM 78% | [9]; at 33.0 µM 90% | [9]; at 100.0 µM 77% | [10]; [17] 95% | [10]; at 50.0 µM 84% | [11]; at 11.0 µM 87% | [11]; at 33.0 µM 91% | [11]; [17] 98% | [11]; at 50.0 µM 84.9% | [11]; at 100.0 µM 74%
inactive: [1]; at 1.2 µM 17% | [1]; at 3.7 µM 46% | [2]; at 1.2 µM 4% | [2]; at 3.7 µM 30% | [3]; at 1.2 µM 3% | [3]; at 3.7 µM 27% | [3]; at 11.0 µM 60% | [4]; at 1.2 µM 8% | [4]; at 3.7 µM 40% | [5]; at 1.2 µM 1% | [5]; at 3.7 µM 41% | [5]; [16] 40% | [6]; at 1.2 µM 10% | [6]; at 3.7 µM 37% | [6]; [16] 43% | [7]; at 1.2 µM -15% | [7]; at 3.7 µM 37% | [8]; [16] 23% | [9]; at 1.2 µM -6% | [9]; at 3.7 µM 18% | [10]; [16] 17% | [11]; at 1.2 µM 18% | [11]; at 3.7 µM 33% | [11]; [16] 10% | [12]; at 1.2 µM -16% | [12]; at 3.7 µM 2%
